SARS PLpro yeast – inhibitors of SARS-CoV papain-like protease in yeast | S. cerevisiae expressing SARS-CoV PLpro, growth rescue | Potency, µM (series often up to 32.9 µM), without a hit: top-dose activity, positive = growth rescue, usual class: activators | 330,000 compounds, 0.19% hits | AID 485353; calls by dose curve; also: potency is read from the fitted curve at half-maximal effect; 0% is about no effect; nearly all actives have a fitted effect of over 55% in size
LASV entry inh – inhibitors of Lassa virus binding or cell entry; Lassa virus pseudotype entry inhibition, cell reporter; Potency, µM (top dose mostly 37.9 µM), for the others: at the top dose activity change, negative = inhibition, most hits filed as inhibitors; 300,000 compounds, 1.2% hits; AID 540256; calls by dose curve; tested in HEK293 cells; also: potency is read from the fitted curve at half-maximal effect; % is scaled to controls: 0 for no effect and ±100 for the full control effect; nearly all actives have a fitted effect of over 50% in size
MARV entry inh – Marburg virus entry inhibition. Marburg virus pseudotyped entry inhibition, cell reporter. 300,000 compounds, 1.8% hits. Potency, µM (titrated, usually from 37.8 µM), for inactives: at the highest dose activity change, negative = inhibition, usual class: inhibitors; calls by dose curve; tested in HEK293 cells; also: potency is read from the fitted curve at half-maximal effect; % is scaled to controls: 0 for no effect and ±100 for the full control effect
FMDV antiviral – antivirals against foot and mouth disease virus. FMDV antiviral cell-based qHTS. Potency, µM (series often up to 57.9 µM), for the others: at the top dose activity change, negative = inhibition, most hits filed as inhibitors. 410,000 compounds, 1.2% hits. AID 1159524; calls by dose curve; tested in HEK293T cells; also: read-out not given here; potency is read from the fitted curve at half-maximal effect; % is scaled to controls: 0 for no effect and ±100 for the full control effect; nearly all actives have a fitted effect of over 45% in size
HCMV inh – human cytomegalovirus inhibition. 410,000 compounds, 4.5% hits. AID 1259415. activity change, negative = inhibition, % at 57.5 µM. HFF cells, HCMV-luciferase reporter, 72 h; stronger effect = lower value; in the data active = activity change below about -60%; inconclusive = no clear call, values can overlap the other calls; inactive = above about -39%; also: % is scaled to controls: 0 for no effect and ±100 for the full control effect
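Compounds were evaluated in HFFs infected with an HCMV luciferase reporter virus (MOI 1 PFU/cell). Luciferase in lysates collected 72 h post infection served as the replication measure.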
HCV inh – HCV inhibition. 340,000 compounds, 3.4% hits. Potency, µM (highest dose often 41.8 µM), without a hit: top-dose activity change, negative = inhibition, hits mostly inhibitors. Huh7.5.1 HCVcc-Cre infection, luciferase reporter, 44 h; active = well fitted inhibition curve with a large enough effect; inconclusive = small, poorly fitted or top-dose-only effect, or another doubt; inactive = no such curve, though single readings can be large or run the other way; also: potency is read from the fitted curve at half-maximal effect; % is scaled to controls: 0 for no effect and ±100 for the full control effect
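Antiviral activity was scored by luciferase reporter output from cells infected with HCVcc-Cre (~0.5 moi) in presence of compound, 44 h infection period, cells seeded 1,000/well 4 h prior.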
* marks the source's active call; other numbers are inactive results; ? = inconclusive; nt = no result given; [ ] = another dose, or the depositor's remark. This is a sample that favours compounds with a hit; in the whole collection about 8% have one here.

SMILES	SARS PLpro yeast	LASV entry inh	MARV entry inh	FMDV antiviral	HCMV inh	HCV inh
Cc1ccccc1C(=O)N1CCN(c2ccc(NC(=O)c3ccc([N+](=O)[O-])o3)cc2)CC1	-2%	-30%[46.1 µM]	?	?	-98*	?
COc1ccc(C=C2c3ccccc3C(=O)c3ccccc32)c(OC)c1	0%	nt	nt	nt	-88*	nt
CCc1nc2c(OCCC3CCCCC3)cccn2c1N(C)C(=O)c1cccs1	nt	nt	nt	28µM*	-16	nt
Cc1ccc(N2C(=O)c3oc4cc(C)c(C)cc4c(=O)c3C2c2cccc(O)c2)nc1 (stereo not drawn)	nt	8%[46.1 µM]	-5%[46.1 µM]	-3%	7	nt
Cc1cccc(NC(=S)/N=C(\N)Nc2nc(C)c3ccc(C)cc3n2)c1	28%	?	11µM*	-24%	-33	2µM*
Cc1ccc2nc(-c3cc(NC(=O)/C=C/c4ccccc4)ccc3Cl)oc2c1	nt	?	nt	17%	13	nt
COC(=O)c1c(OCc2ccccn2)cc(=O)n2c1CCN(Cc1ccc3nsnc3c1)CC2	nt	nt	nt	-5%	nt	nt
CCOc1cc(C)c(S(=O)(=O)Nc2ccc(F)cc2)cc1C	-13%	5%	-29%	22%	-62*	?
CCOC(=O)N1CCN(C(=O)c2ccc3c(c2)NC(=O)/C(=C\c2ccc(OC)c(OC)c2)S3)CC1	2%	nt	nt	-28%	?	10%
Cc1ncc(CO)c(/C=N/Nc2ccc(C(F)(F)F)cn2)c1O	7%	?	4µM*	6%	-96*	?
C[C@H](Nc1nc(Br)cnc1N)c1ccccc1	nt	nt	nt	nt	11	nt
COc1ccc(Cn2cc(S(=O)(=O)c3ccc(C)cc3)c(=O)c3cc(F)ccc32)cc1	nt	1%[46.1 µM]	?	46%	-9	nt
COc1ccccc1N1CCN(CCCCNS(=O)(=O)c2cccc3c(N(C)C)cccc23)CC1	nt	15µM*	7.1µM*	nt	nt	nt
COCCCNCCCCSc1ccc(Cl)cc1	-34%	?	?	-9%	-26	13µM*
CCOC(=O)c1ccccc1NC(=O)Nc1ccc(OC)c(OC)c1	1%	6%	-3%	-9%	17	7%
CC(C)c1ccc(NC(=O)[C@H](NC(=O)[C@@H]2Cc3ccccc3CN2)c2ccccc2)cc1	0%	0%[46.1 µM]	4µM*	-8%	nt	-6%
COC(=O)c1cc2oc(C)cc2n1CC(=O)Nc1ccc(C)c(C)c1	-2%	?	1%	48%	20	4µM*
Cc1cccc(N=C2NC(=O)/C(=C/C=C/c3ccco3)S2)c1	-14%	18µM*	?	9%	14	?
CCOC(=O)N1CCc2c(sc3c2c(=O)n(Cc2ccccc2)c(=O)n3CC(=O)Nc2ccccc2F)C1	nt	18%[46.1 µM]	0%[46.1 µM]	-11%	-22	nt
COc1ccc(OC)c(Nc2ncnc3sccc23)c1	-4%	nt	nt	-1%	46	?
C=C(C(=O)OCC)C(=O)c1ccccc1	nt	nt	-7%[14.2 µM]	nt	nt	nt
COc1ccc(CCNC(=O)c2ccc3[nH]c(C)c(C)c3c2)cc1OC	nt	?	nt	0%	-15	nt
O=C(c1ccc(Cl)c(S(=O)(=O)N2CCCC2)c1)N1CCN(Cc2ccccc2)CC1	nt	nt	nt	-7%	-10	?
CCC(C(=O)OCC(=O)c1c(N)n(CC(C)C)c(=O)n(C)c1=O)c1ccccc1 (stereo not drawn)	-4%	?	-17%	40µM*	?	?
CC(=O)N(C)Cc1ccc(C(=O)CSc2nnc(C3CC3)n2C2CC2)cc1	1%	-19%	?	-6%	-16	?
SMILES	SARS PLpro yeast	LASV entry inh	MARV entry inh	FMDV antiviral	HCMV inh	HCV inh
COc1ccc(N=C2NC(=O)/C(=C\C=C\c3ccco3)S2)cc1	-1%	?	?	8%	-13	-9%
O=C(CCCc1c[nH]c2ccccc12)NCc1ccccc1F	-2%	7.9µM*	-19%[46.1 µM]	24%	28	-24%
Cc1ccc(NC(=O)c2ccc3nccnc3c2)c(C)c1	-2%	2%[46.1 µM]	?	21%	-68*	-24%
O=C(Nc1cccc(C(F)(F)F)c1)c1ccc2snnc2c1	nt	0%[46.1 µM]	17%[46.1 µM]	-9%	-20	nt
COc1ccc2nc(N3CCN(C(=O)CS(=O)(=O)c4ccc(C)cc4)CC3)sc2c1	nt	-30%[46.1 µM]	nt	?	-64*	nt
CC(=O)c1ccc(NC(=O)CSc2nccn2Cc2ccc3c(c2)OCO3)cc1	nt	4%[46.1 µM]	nt	?	38	nt
CCN(c1ccccc1)S(=O)(=O)c1ccc(Oc2ccc(C(C)=O)cc2OC)nc1	-5%	nt	nt	-29%	-38	13µM*
O=C(NCC(c1ccc2c(c1)OCO2)N1CCOCC1)c1cccc(Cl)c1 (stereo not drawn)	nt	-5%[46.1 µM]	nt	-5%	19	nt
Cc1ccc(NC(=O)c2c(C)cc(C)nc2SCC(=O)Nc2ccc(Br)cc2)cc1	nt	-5%[46.1 µM]	?	-22%	-16	nt
Cc1ccc(OCCn2c(-c3ccc(Br)cc3)nc3ccccc3c2=O)cc1C	nt	6%[46.1 µM]	4%[46.1 µM]	17%	20	nt
O=C(Nc1ccc2c(c1)N(S(=O)(=O)c1cccs1)CCC2)c1c(F)cccc1Cl	-2%	?	?	3%	-27	14µM*
COc1ccc(C2=Nc3ccccc3N(C(=O)c3ccc(C)cc3)C2C(=O)NCc2ccccc2)cc1 (stereo not drawn)	nt	nt	nt	12%	-12	nt
O=C(Nc1c(Cl)ccc2nsnc12)c1ccc(Br)o1	nt	nt	nt	-11%	-32	nt
CCOC(=O)c1ccccc1Nc1cn(C(C)=O)c2ccccc12	4%	?	-2%	-19%	-3	0%
CC1=C(c2ccc(C)cc2)S(=O)(=O)N(Cc2ccc(C(=O)NCc3cccc(C)c3)cc2)C1=O	nt	?	nt	?	54	nt
COc1ccc(CN2CCC3(CCC(CNC(=O)c4ccnn4C)O3)CC2)c(C)c1C (stereo not drawn)	nt	nt	nt	-4%	nt	nt
COCc1nc2oc3ccc(C)cc3c(=O)c2cc1C(=O)OC	0%	?	?	-10%	-71*	-8%
COc1ccc(S(=O)(=O)N2CCN(C(c3ccccc3)c3ccccc3)CC2)cc1NC(C)=O	1%	nt	nt	-5%	26	3.2µM*
O=C(c1cc2nc(-c3cccs3)cc(C(F)(F)Cl)n2n1)N1CCCc2ccccc21	2%	-3%	?	nt	-87*	7.1µM*
COc1cc(OC)c(OC)cc1/C=N/Nc1ncnc2c1[nH]c1ccccc12	27%	-17%	?	-23%	-7	10µM*
Cn1cnc([N+](=O)[O-])c1Sc1ncnc2nc[nH]c12	1%	?	18µM*	?	0	17%
c1ccc(-c2cc(NCCN3CCCCC3)c3ccccc3n2)cc1	-2%	?	2.8µM*	?	-100*	?
CN(Cc1cnc2ccccn12)C(=O)c1cc(NC(=O)c2ccccc2)cc2ncn(C3CCCC3)c12	nt	nt	nt	-8%	nt	nt
CCCCCC(=O)NC(=S)Nc1ccc(N2CCCCC2)c(Cl)c1	-1%	-22%	?	-7%	24	19%

Screening results as filed in PubChem.
